A selection: hits, their analogues and other compounds. The true share with any hit is near 3.6%.
HTT-AS act: HTT-AS promoter activation; HEK293 HTT-AS promoter firefly luciferase reporter, 24 h; response scale: percent change from vehicle, -100% = no light; Potency, µM (highest dose often 57.5 µM), actives largely listed as activators; 0.24% of 48,000 active; AID 1508624; further: nearly all actives have a fitted effect of over 55% in size
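Firefly luciferase signal from promoter-reporter HEK293 cells was scaled between vehicle (0%) and zero RLU (-100%). Compounds were tested at final concentrations of up to 57.5 uM over 24 h at 37 degrees C. PTC124 at 50 uM final served as control inhibitor.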
S16 F2sN tox: cytotoxicity in S16 Pmp22-F2sN Schwann cells; S16 Pmp22-F2sN Schwann cells viability, CellTiter-Glo, 24 h; Potency, µM (series often up to 57.5 µM), hits mostly cytotoxic; 0.48% of 43,000 active; AID 1508642; further: nearly all actives have a fitted effect of over 65% in size
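Luminescence from CellTiter-Glo, read by CCD camera after a 15 min room-temperature incubation, served as the viability signal. Reporter Schwann cells (S16 Pmp22-F2sN) had been treated with pin-transferred compounds for 24 h at 37C.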
HTT promoter inh: inhibitors of huntingtin promoter activity; HEK293 HTT promoter firefly luciferase reporter, 24 h; Potency, µM (top dose mostly 57.5 µM), most hits filed as inhibitors; 0.93% of 48,000 active; further: nearly all actives have a fitted effect of over 50% in size
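Firefly luciferase readout (Dual-Glo, 10 min RT) after 24 h, 37 °C compound exposure (final up to 57.5 uM) of HEK293 reporter cells cultured 24 h beforehand; PTC124 at 50 uM final as control inhibitor; activity scaled vehicle 0%, zero RLU -100%.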
PMP22 txn prim: PMP22 gene transcription modulation; S16 Pmp22-F2sN Schwann cells (luciferase reporters placed in the Pmp22 gene), FLuc/NLuc coincidence luminescence, 24 h; Potency, µM (series often up to 57.5 µM), usual class: inhibitors; 2% of 43,000 active; active means clear falling dose curves in both reporters; inconclusive means both reporters move, but less clearly or upward; inactive means either reporter flat; the % is the NLuc reporter signal
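Schwann cells carrying the coincidence reporter were exposed to library compounds for 24 h at 37C, then lysed and read for FLuc and, after quenching, NLuc luminescence on a CCD imager.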
SKOV3 invasion: ovarian cancer metastasis inhibition, 3D TME model; SKOV3ip1-GFP adhesion/invasion on 3D omental model, fluorescence; Potency, µM (series often up to 45.8 µM), hits mostly inhibitors; 0.1% of 46,000 active; AID 1963576; further: nearly all actives have a fitted effect of over 65% in size
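Primary human omental fibroblast/mesothelial 3D culture pre-formed 48 h. SKOV3ip1-GFP cells added with compounds (0.36-46 umol/L), incubated 2 h RT/16 h 37 C, fixed; GFP cells quantified at 488/509 nm.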
mTORC1 inh: inhibitors of mTORC1 signaling in Tsc2-/- p53-/- MEF cells | Tsc2-/- p53-/- MEF, phospho-rpS6 immunofluorescence/PI, 24 h | 0.78% of 44,000 active | Potency, µM (titrated, usually from 38.3 µM), actives largely listed as inhibitors; further: nearly all actives have a fitted effect of over 50% in size
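Immunofluorescence of rpS6 phosphorylation in Tsc2-/-, p53-/- MEFs after 24 h compound exposure, normalized to propidium iodide signal. Activity is expressed as % positive cells, thresholded with 7.5 nM rapamycin.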
Hits are given with their value; 0 = inactive; ? = inconclusive; - = not tested or not shown; ! = a repeat was not active; [ ] = dose if it differs, or a comment. Unless noted, the call rests on the fitted dose curve; in most records, active means well fitted curve in the direction sought with a large enough effect; inconclusive means small, poorly fitted or top-dose-only effect, or another doubt; inactive means no such curve, though single readings can be large; an effect the other way counts as inactive or inconclusive.

SMILES	HTT-AS act	S16 F2sN tox	HTT promoter inh	PMP22 txn prim	SKOV3 invasion	mTORC1 inh
Cc1cccc(-c2nnc(SCCC(=O)O)o2)c1	0	0	0.25µM	0	0	0
C=CC[N+]1([C@H]2C[C@H]3[C@@H]4CC[C@H]5C[C@H](O)[C@@H](N6CCOCC6)C[C@]5(C)[C@@H]4CC[C@]3(C)[C@H]2OC(C)=O)CCCC1	0	-	0	-	0	-
COc1cc(Cl)c(NS(=O)(=O)c2cc(-c3cc(C)no3)ccc2OC)c(OC)c1	0	0	0	0	0	?
CCOc1ccc(-c2nc(CSCC(=O)NCCc3ccc(OCC)c(OCC)c3)c(C)o2)cc1	0	0	14µM	?	0	0
Cc1cc(C)cc(Oc2nc3c(C)cccn3c(=O)c2/C=C(\C#N)c2nc3ccccc3[nH]2)c1	0	0	0[11.5 µM]	?	0	0
CCCCCCCCc1ccc(CCC(N)(CO)CO)cc1	0	-	0	-	0	-
O=C(CCNS(=O)(=O)c1ccc2c(c1)CCN2C(=O)C1CC1)N1CCN(c2cccc(C(F)(F)F)c2)CC1	0	?	28.2µM	?	0	0
CC[C@@H](C)[C@H](NC(=O)[C@H](CC1CCCCC1)NC(=O)c1ccno1)C(=O)N1CCC2(CCc3ccccc32)CC1	0	-	0	-	0	-
COc1cccc(NC(=O)C(=O)NCC(c2ccc3c(c2)OCO3)N2CCOCC2)c1 (configuration not stated)	4.5µM	0	0	?	0	0
CCCCn1c(=O)n(Cc2ccccc2F)c(=O)c2[nH]c(Cc3ccc(NC(C)=O)cc3)nc21	0	-	?	-	0	-
CCOc1ccc(-c2nc(CSCC(=O)NCc3ccc(C)cc3)c(C)o2)cc1	0	0	7.1µM	0	0	0
Cc1ccc(CSc2cn(CCNC(=O)c3cccs3)c3ccccc23)cc1	0	0	?	?	0	0
Cc1ccc(Cl)cc1N1CCN(C(=O)CCNS(=O)(=O)c2ccc3c(c2)CCN3C(=O)C2CC2)CC1	0	0	?	?	0	0
Cc1cc2c(F)c(Oc3ncnn4cc(OC[C@@H](C)O)c(C)c34)ccc2[nH]1	0	-	0	-	0	-
CCN(CC)c1ccc(C(=C2C=CC(=[N+](CC)CC)C=C2)c2cc(S(=O)(=O)O)ccc2S(=O)(=O)[O-])cc1	0	-	?	-	-	-
Cc1cc(C(=O)C(=O)Nc2nnc(C(C)C)s2)c(C)n1-c1ccccc1	0	0	6.3µM	0	0	0
CC(C)C[C@@H](N)[C@H](O)C(=O)N[C@H](C(=O)N[C@H](C(=O)N[C@@H](CC(=O)O)C(=O)O)C(C)C)C(C)C	0	-	0	-	0	-
CCc1c(C)sc2c1CCN(Cc1cccc(F)c1)C2c1ccccc1 (configuration not stated)	0	10µM	?	?	0	0
COc1c(C)c2c(c(O)c1CC=C(C)CCC(=O)O)C(=O)OC2	0	-	0	-	0	-
O=C(Nc1cccc(Cl)c1)Nc1ncc(CCNc2ncnc3ccsc23)s1	0	-	0	-	0	-
Cc1c(C(=O)Nc2ccc(C(=O)O)cc2)nnn1-c1ccccc1	0	0	2.5µM	0	0	0
CCCCCCOC(=O)N=C(N)c1ccc(NCc2nc3cc(C(=O)N(CCC(=O)OCC)c4ccccn4)ccc3n2C)cc1	0	-	0	-	?	-
O=c1c(-c2ccc(O)cc2)coc2cc(O)ccc12	?	-	0	-	0	-
Nc1c(C(=O)Nc2ccc(C(=O)O)cc2)sc2nc3c(cc12)CCCC3	0	0	?	0	0	0
O=C(Nc1ccc(SC(F)F)cc1)c1cc(-c2ccc3c(c2)OCCO3)on1	0	0	10µM	?	0	0
CN1CCC(CNc2ccc3ncc(-c4cccc(OC(F)(F)F)c4)n3n2)CC1	0	-	?	-	0	-
CN(C(=O)c1cc2c(=O)n3ccccc3nc2n1C)c1ccccc1	5.62µM	0	0	0	0	0
O=C(NCCn1cc(SCc2ccc(F)cc2)c2ccccc21)c1cccs1	0	0	28µM	?	0	0
CN1CCc2c(sc3c2C(=O)NC(c2ccc(C(C)(C)C)cc2)N3)C1 (configuration not stated)	0[11.5 µM]	14.1µM	0[11.5 µM]	?	0	0
CCC(C)S(=O)(=O)c1oc(-c2cccs2)nc1S(=O)(=O)c1ccccc1 (configuration not stated)	0	2.51µM	?	1.39µM	0	1.17µM
